The source made the active and inactive calls.
Key:
[1] = test system: Plasmodium falciparum Sir2 (PF13_0152, Sir2A); assay: pfSir2 binders on small-molecule microarrays, primary screen, biochemical, small-molecule microarray, 635 nm fluorescence (AID 1098); conditions: small-molecule microarray binding, fluorescence 635 nm; higher = more signal;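 note: score merges spot fluorescence intensity with its signal-to-noise ratio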
[2] = small-molecule microarray binders of probe aDKK1, primary screen, biochemical, biotinylated probe, 635/667 nm fluorescence (AID 1099); conditions: higher = more signal;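 note: score merges 667nm spot fluorescence with signal to noise across triplicate slides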
[3] = small-molecule microarray binders of probe aCHRDL2, primary screen, biochemical, biotinylated probe, 635/667 nm fluorescence (AID 1100); conditions: higher = more signal
[4] = splicing luciferase reporter signal modulators, primary screen, spliceosome inhibition project, cell-based, HEK293, splice +/- reporter (AID 1101); conditions: luminescence, 24 h, higher = more signal, called active from +8 up or from −8 down;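 note: HEK293 cells carrying a splicing-competent luciferase reporter gene; test concentration not given here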
[5] = target: Fibroblast growth factor 10 (Homo sapiens) (UniProt O15520); assay: FGF10 binders on small-molecule microarrays, primary screen, biochemical, small-molecule microarray, 635 nm fluorescence (AID 1102); conditions: FGF10 binding, fluorescence 635 nm, higher = more signal
Chain of Fibroblast growth factor 10 (Homo sapiens) (O15520 whole entry, looked up): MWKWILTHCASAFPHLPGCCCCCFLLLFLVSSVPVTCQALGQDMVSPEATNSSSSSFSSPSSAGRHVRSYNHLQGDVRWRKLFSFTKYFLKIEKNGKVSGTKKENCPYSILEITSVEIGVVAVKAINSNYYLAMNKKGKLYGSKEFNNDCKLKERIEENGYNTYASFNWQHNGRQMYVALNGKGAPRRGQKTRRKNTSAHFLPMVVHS

[6] = test system: glycogen synthase kinase-3 (GSK3A per assay name; protocol says GSK3B); assay: GSK3 binders on small-molecule microarrays, primary screen, biochemical, small-molecule microarray, 635 nm fluorescence, GSK3A (AID 1103); conditions: small-molecule microarray binding, fluorescence 635 nm; higher = more signal; note: the record names both GSK3A and GSK3B
[7] = target: Epidermal growth factor receptor (Homo sapiens) (UniProt P00533); assay: EGFR binders on small-molecule microarrays, primary screen, biochemical, small-molecule microarray, 635 nm fluorescence (AID 1104); conditions: EGFR binding, higher = more signal;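 note: score merges 667 nm emission intensity with spot signal to noise over triplicate slides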
Chain of Epidermal growth factor receptor (Homo sapiens) (P00533 whole entry, looked up): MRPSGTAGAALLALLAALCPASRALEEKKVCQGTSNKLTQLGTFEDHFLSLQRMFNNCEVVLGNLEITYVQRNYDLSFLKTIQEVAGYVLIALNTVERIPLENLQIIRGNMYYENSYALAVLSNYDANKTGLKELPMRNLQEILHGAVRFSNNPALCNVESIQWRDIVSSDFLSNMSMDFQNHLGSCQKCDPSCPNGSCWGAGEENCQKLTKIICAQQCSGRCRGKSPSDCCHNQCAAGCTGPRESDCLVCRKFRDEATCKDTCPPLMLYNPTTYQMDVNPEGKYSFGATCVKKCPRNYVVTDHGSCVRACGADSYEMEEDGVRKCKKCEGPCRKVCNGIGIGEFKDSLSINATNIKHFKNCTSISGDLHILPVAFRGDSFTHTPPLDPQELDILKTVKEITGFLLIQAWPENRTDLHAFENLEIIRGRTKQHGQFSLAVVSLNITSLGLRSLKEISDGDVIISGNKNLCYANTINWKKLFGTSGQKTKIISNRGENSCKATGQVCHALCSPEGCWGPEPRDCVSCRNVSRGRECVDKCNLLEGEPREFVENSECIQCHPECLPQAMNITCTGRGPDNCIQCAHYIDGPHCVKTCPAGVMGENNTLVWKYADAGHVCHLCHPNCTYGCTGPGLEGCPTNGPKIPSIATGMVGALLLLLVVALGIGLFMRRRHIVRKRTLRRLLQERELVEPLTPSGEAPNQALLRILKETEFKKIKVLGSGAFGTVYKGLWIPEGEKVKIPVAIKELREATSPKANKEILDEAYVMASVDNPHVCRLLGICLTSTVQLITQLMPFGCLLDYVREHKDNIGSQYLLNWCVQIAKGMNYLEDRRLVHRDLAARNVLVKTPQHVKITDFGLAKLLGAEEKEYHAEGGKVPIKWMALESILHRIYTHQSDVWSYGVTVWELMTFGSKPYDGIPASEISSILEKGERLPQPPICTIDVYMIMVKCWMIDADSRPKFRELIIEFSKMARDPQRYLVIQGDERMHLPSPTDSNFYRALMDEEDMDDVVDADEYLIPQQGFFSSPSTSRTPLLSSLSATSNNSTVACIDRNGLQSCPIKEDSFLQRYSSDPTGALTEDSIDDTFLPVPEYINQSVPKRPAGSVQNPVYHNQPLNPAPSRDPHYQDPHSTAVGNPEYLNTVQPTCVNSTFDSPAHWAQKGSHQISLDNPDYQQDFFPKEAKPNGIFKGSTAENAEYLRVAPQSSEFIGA

[8] = target: Follistatin-related protein 3 (Homo sapiens) (UniProt O95633); assay: FSTL3 binders on small-molecule microarrays, primary screen, biochemical, small-molecule microarray, 635 nm fluorescence (AID 1105); conditions: FSTL3 binding, higher = more signal;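 note: score merges emission near 667 nm and signal to noise per printed spot across three slides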
Chain of Follistatin-related protein 3 (Homo sapiens) (O95633 whole entry, looked up): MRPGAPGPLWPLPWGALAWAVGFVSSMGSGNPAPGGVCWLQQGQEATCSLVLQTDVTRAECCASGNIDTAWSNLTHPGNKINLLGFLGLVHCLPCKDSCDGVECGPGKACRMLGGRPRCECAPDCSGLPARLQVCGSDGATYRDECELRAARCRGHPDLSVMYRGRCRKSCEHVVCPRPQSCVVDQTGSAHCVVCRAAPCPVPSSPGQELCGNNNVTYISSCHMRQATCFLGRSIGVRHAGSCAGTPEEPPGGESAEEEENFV

[9] = target: Dickkopf-related protein 1 (Homo sapiens) (UniProt O94907); assay: DKK1 binders on small-molecule microarrays, primary screen, biochemical, small-molecule microarray, 635 nm fluorescence scan (AID 1106); conditions: DKK1 binding, higher = more signal;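 note: score merges emission near 667 nm with signal to noise over three replicate slides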
Chain of Dickkopf-related protein 1 (Homo sapiens) (O94907 whole entry, looked up): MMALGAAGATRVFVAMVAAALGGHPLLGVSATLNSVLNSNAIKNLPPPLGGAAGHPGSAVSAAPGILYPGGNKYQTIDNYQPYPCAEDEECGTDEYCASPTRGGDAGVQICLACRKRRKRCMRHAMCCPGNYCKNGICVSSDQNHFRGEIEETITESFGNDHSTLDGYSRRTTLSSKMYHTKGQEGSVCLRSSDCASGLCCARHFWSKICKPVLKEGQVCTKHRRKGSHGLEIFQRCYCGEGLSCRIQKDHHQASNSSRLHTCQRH

[10] = test system: Inhibin beta A chain (activin A); assay: INHBA (activin A) binders on microarrays, primary screen, biochemical, small-molecule microarray, 635 nm fluorescence scan (AID 1107); conditions: small-molecule microarray binding, higher = more signal;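 note: mouse activin A protein probed at 4.33 µg/mL on printed slides; score merges bound-protein fluorescence near 667 nm with spot signal-to-noise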
[11] = test system: Human papillomavirus type 1a protein E7 (residues 44-93); assay: HPV1a E7 fragment binders on microarrays, primary screen, biochemical, small-molecule microarray, residues 44-93, 635 nm fluorescence (AID 1108); conditions: small-molecule microarray binding, fluorescence 635 nm; higher = more signal;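 note: E7 fragment applied at 1 µg/mL in TBST for 1 h at 4 C; score combines spot fluorescence with its signal to noise ratio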
[12] = modulators of HCV replicon luciferase signal, primary screen, HCV replication inhibitor project, Huh7 cells, luciferase reporter (AID 1109); conditions: 48 h, higher = more signal;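 note: huh7 hepatoma cells harbouring a luciferase neomycin HCV replicon reporter; luciferase luminescence as measure of HCV replicon replication; test concentration not given here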
[13] = target: Left-right determination factor 2 (Homo sapiens) (UniProt O00292); assay: LEFTY2 binders on small-molecule microarrays, primary screen, biochemical, small-molecule microarray, 635 nm fluorescence scan (AID 1110); conditions: LEFTY2 binding, higher = more signal
Chain of Left-right determination factor 2 (Homo sapiens) (O00292 whole entry, looked up): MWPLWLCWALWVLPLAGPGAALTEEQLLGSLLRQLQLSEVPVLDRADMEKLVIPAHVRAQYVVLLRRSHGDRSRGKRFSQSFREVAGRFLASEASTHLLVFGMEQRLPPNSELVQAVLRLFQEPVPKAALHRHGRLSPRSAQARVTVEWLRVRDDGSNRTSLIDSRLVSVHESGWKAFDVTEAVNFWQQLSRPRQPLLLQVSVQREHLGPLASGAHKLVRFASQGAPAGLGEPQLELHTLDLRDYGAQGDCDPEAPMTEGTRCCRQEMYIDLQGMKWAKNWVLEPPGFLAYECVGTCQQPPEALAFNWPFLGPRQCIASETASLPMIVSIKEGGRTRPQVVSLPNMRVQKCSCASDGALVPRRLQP

[14] = target: Calmodulin-1 (Homo sapiens) (UniProt P0DP23); assay: CALM1 binders on microarrays, EGTA buffer, profiling panel, biochemical, small-molecule microarray, Cy5-labelled CALM1 (AID 1111); conditions: Cy5-CALM1 binding fluorescence, higher = more signal;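 note: labelled calmodulin applied in Tris saline Tween buffer holding calcium plus EGTA and DTT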
[15] = target: Calmodulin-1 (Homo sapiens) (UniProt P0DP23); assay: calcium-bound CALM1 binders on microarrays, profiling panel, artefact control for SMM control-protein annotation, biochemical, small-molecule microarray, Cy5-labelled CALM1, plus calcium (AID 1112); conditions: Cy5-CALM1 binding fluorescence, higher = more signal;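 note: score merges spot fluorescence with signal to noise from triplicate slides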
[16] = small-molecule microarray binders of probe aWnt5a, primary screen, biochemical, biotinylated probe, 635/667 nm fluorescence (AID 1113); conditions: higher = more signal;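 note: score merges 667 nm fluorescence intensity with signal-to-noise per printed feature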
[17] = small-molecule microarray binders of probe aShh, primary screen, biochemical, biotinylated probe, 635/667 nm fluorescence (AID 1114); conditions: higher = more signal;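 note: probe is biotin-labelled aShh protein from a stem cell growth factor screen; measures binding of labelled protein to compounds printed on the slide; score merges feature fluorescence at 667 nm with signal-to-noise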
[18] = small-molecule microarray binders of probe aNog, primary screen, biochemical, biotinylated probe, 635/667 nm fluorescence (AID 1115); conditions: higher = more signal;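 note: probe is biotinylated aNog protein used at 0.15 µg/mL for 1 h at 4 C; z-score combines 667 nm fluorescence of each spot with its signal to noise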
[19] = target: Torsin-1A-interacting protein 1 (Homo sapiens) (UniProt Q5JTV8); assay: LAP1 binders from COS7 cell lysate, primary screen, small-molecule microarray, 635/667 nm fluorescence (AID 1116); conditions: COS7-hLAP1 lysate binding, 635 nm fluorescence, higher = more signal
Chain of Torsin-1A-interacting protein 1 (Homo sapiens) (Q5JTV8 whole entry, looked up): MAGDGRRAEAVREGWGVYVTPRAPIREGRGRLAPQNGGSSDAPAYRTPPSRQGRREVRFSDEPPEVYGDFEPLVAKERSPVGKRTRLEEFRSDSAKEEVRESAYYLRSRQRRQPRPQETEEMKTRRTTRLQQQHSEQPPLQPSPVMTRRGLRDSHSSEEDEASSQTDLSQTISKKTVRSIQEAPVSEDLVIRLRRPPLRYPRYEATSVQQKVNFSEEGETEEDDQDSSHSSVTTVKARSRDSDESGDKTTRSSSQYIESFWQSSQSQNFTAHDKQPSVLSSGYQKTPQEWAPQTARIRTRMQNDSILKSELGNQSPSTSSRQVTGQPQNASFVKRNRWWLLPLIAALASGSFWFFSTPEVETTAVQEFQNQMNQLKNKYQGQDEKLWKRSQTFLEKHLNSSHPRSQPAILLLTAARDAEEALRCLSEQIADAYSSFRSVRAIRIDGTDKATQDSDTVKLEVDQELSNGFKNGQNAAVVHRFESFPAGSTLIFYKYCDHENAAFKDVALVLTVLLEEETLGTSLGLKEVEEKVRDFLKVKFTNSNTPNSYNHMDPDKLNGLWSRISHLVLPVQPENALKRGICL

[20] = target: Alpha-bungarotoxin (Bungarus multicinctus) (UniProt P60615); assay: alpha-bungarotoxin binders on microarray, profiling panel, artefact control for SMM control protein annotation, biochemical, small-molecule microarray, Alexa647 label, 635/667 nm fluorescence (AID 1117); conditions: alpha-BTX-A647 binding fluorescence, higher = more signal
Chain of Alpha-bungarotoxin (Bungarus multicinctus) (P60615 whole entry, looked up): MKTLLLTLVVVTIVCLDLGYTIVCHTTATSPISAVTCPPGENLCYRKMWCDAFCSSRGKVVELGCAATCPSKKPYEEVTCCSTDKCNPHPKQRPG

Row | Compound | composite z-score [1] | composite z-score [2] | composite z-score [3] | z-score [4] | composite z-score [5] | composite z-score [6] | composite z-score [7] | composite z-score [8] | composite z-score [9] | composite z-score [10] | composite z-score [11] | z-score [12] | composite z-score [13] | composite z-score [14] | composite z-score [15] | composite z-score [16] | composite z-score [17] | composite z-score [18] | composite z-score [19] | composite z-score [20]
1 | CC(C)CON=C1[C@H]2CCn3c(=O)n(C)c(=O)n3[C@H]2[C@H](O)[C@@H]2O[C@H]12 | 0.59 | -0.339 | -0.507 | 0.253 (inactive) | 0.401 | 0.481 | 0.377 | 0.703 | 0.708 | 0.283 | 0.274 | 0.104 | 0.494 | -0.0875 | -0.609 | -0.127 | 0.0796 | -0.232 | 0.18 | 0.255
2 | O=C1C2=CC[C@H]3C(=O)N(C4CCCCC4)C(=O)[C@H]3[C@H]2[C@H](O)[C@@H]2O[C@H]12 | -0.541 | -0.121 | -0.588 | 15.3 (active) | -0.246 | -1.31 | 0.0862 | -1.22 | 0.271 | -0.185 | -1.46 | -5.43 | -0.0026 | -0.883 | -0.828 | -0.206 | -0.282 | -0.307 | -0.11 | -0.635
3 | CC(CCN1CCCc2nc(C)c(C)cc21)=NO[C@H](C)c1cn([C@@H]2COC[C@H]2O)nn1 | 0.389 | -0.156 | -0.519 | 0.169 (inactive) | 0.667 | 1.11 | 1.06 | 0.884 | 0.902 | 1.26 | 0.839 | 0.0504 | 0.831 | -0.253 | -0.718 | -0.0478 | 0.0611 | -0.158 | 0.695 | 0.102
4 | O=C1CCCC=C1C(O)C1CCCCC1 (stereo not given) | -0.895 | -0.214 | -0.476 | 0.301 (inactive) | 0.42 | -0.0973 | 0.309 | 0.324 | 0.165 | 0.615 | -0.64 | 0.108 | -0.0231 | -0.583 | -0.389 | 0.0088 | -0.186 | -0.134 | -0.207 | -0.268
5 | C[C@@H](c1ccccc1)N1C(=O)[C@H]2[C@H]3[C@H](O)[C@H](O)CC(=NOCc4ccccc4)[C@@H]3CC[C@H]2C1=O | -0.139 | 1.19 | 1.31 | 0.36 (inactive) | -0.222 | -0.187 | -0.169 | -0.909 | -1 | 0.549 | -0.233 | -0.701 | 0.11 | -0.38 | -0.0198 | 0.0061 | -0.276 | 0.593 | 0.348 | 0.993
6 | CC(CCN1CCCCc2nc(C)c(C)cc21)=NO[C@@H](C)c1cc(-c2c(C)cc(C)cc2C)no1 | 1.41 | -0.422 | 0.27 | 0.673 (inactive) | -0.488 | -1.05 | -1.51 | -1.35 | -0.0396 | 0.823 | -0.384 | -1.56 | -0.747 | -0.901 | -0.891 | -0.152 | -0.221 | -0.298 | 0.0623 | -0.664
7 | CC(CCC(=O)OC[C@H]1O[C@H](C#Cc2ccccc2)C=C[C@@H]1Oc1ccc(C)cc1)=NO[C@@H](C)c1cc(-c2c(C)cc(C)cc2C)no1 | 0.199 | -0.293 | -0.0256 | 0.0536 (inactive) | -1.43 | -1.48 | -0.983 | -1.27 | -0.465 | 0.486 | -0.612 | -0.824 | -0.547 | -0.413 | -0.262 | -0.232 | 0.0121 | -0.118 | 0.328 | 0.326
8 | CC(C)=CCCC(C)=CCON=C1C[C@@H](O)[C@@H](O)[C@@H]2[C@@H]3C(=O)N(Cc4ccc5c(c4)OCO5)C(=O)[C@@H]3CC[C@H]12 | 0.567 | -0.101 | -0.257 | 0.294 (inactive) | 0.797 | 0.327 | 0.426 | 0.821 | 0.35 | 1.02 | 1.38 | -1.45 | 0.546 | -0.588 | -1.11 | -0.0346 | -0.2 | -0.28 | 0.142 | 0.168
9 | COC(=O)[C@@H]1CC[C@H](C)[C@@H](c2ccc(Br)cc2)N1C[C@@H](O)CN=[N+]=[N-] | 0.0292 | -0.0196 | -0.304 | -1.34 (inactive) | 0.189 | 0.078 | 0.532 | 0.0985 | 0.356 | -0.28 | 0.29 | -0.779 | 0.445 | -0.178 | -0.437 | -0.0403 | 0.0494 | -0.0103 | 0.289 | -0.291
10 | CC(C)(C)N1C(=O)[C@H]2[C@H]3[C@H](O)[C@H](O)CC(=NOC[C@@H](O)COCc4ccco4)[C@H]3CC[C@H]2C1=O | 0.732 | 0.486 | 0.708 | 1.13 (inactive) | 0.207 | -0.274 | -0.284 | -0.28 | -0.0956 | 0.0091 | 0.39 | 0.61 | -0.203 | -0.0051 | -0.333 | -0.147 | -0.0471 | 0.0868 | 0.706 | 1.15
11 | C#CCCCON=C1[C@H]2CCn3c(=O)n(Cc4cc5c(cc4Cl)OCO5)c(=O)n3[C@H]2[C@H](O)[C@@H]2O[C@H]12 | 0.216 | -0.23 | -0.648 | -0.0845 (inactive) | 0.914 | 0.557 | 0.664 | 0.641 | 0.541 | 0.0951 | 0.493 | 0.113 | 0.711 | -0.692 | -1.22 | -0.129 | -0.273 | -0.162 | 0.526 | 0.499
12 | CCCNC(=O)OC[C@H]1O[C@H](CCON=C[C@@H](NS(=O)(=O)c2ccc(C)cc2)[C@H](C)C=CCC(=O)OC)C=C[C@@H]1Oc1ccc(OC)cc1 | -0.289 | -0.0175 | 0.0838 | -0.362 (inactive) | -0.0511 | -0.54 | -0.147 | -0.293 | -0.0968 | 0.32 | 0.186 | -1.65 | 0.65 | -1.21 | -1 | -0.117 | -0.138 | -0.0312 | 0.247 | 0.0462

Source: PubChem BioAssay
